Shown are actives, neighbours in structure and some others; about 2.9% of the full set was active somewhere.
IP6K1 inh: inhibitors of human IP6K1; activity change, % (series mostly up to about 58 µM); AID 1645851; Q92551; IP6K1 kinase, ADP-Glo luminescence, 2 h; stronger effect = lower value; 140,000 compounds, 0.81% hits; in the data active = activity change below about -25%; note: % is set by controls: 0 for no effect and ±100 for the full control effect
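ADP-Glo luminescence measures ADP made by human IP6K1 during a 2 h RT reaction with ATP/IP6 (mix at 1.3 mM/130 uM); top library doses 57.5 and 19.1 uM final.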
KDM5B inhibitor: blocks human KDM5B histone demethylase activity; Q9UGL1; KDM5B demethylase, FDH-coupled NADH fluorescence (FDH is formaldehyde dehydrogenase); Potency, µM (series often up to 57.7 µM), usual class: inhibitors; 220,000 compounds, 2.6% hits; AID 1347165; note: potency is the fitted concentration of half-maximal effect; 0% is about no effect; nearly all actives have a fitted effect of over 70% in size
Target sequence (Q9UGL1 whole entry, looked up): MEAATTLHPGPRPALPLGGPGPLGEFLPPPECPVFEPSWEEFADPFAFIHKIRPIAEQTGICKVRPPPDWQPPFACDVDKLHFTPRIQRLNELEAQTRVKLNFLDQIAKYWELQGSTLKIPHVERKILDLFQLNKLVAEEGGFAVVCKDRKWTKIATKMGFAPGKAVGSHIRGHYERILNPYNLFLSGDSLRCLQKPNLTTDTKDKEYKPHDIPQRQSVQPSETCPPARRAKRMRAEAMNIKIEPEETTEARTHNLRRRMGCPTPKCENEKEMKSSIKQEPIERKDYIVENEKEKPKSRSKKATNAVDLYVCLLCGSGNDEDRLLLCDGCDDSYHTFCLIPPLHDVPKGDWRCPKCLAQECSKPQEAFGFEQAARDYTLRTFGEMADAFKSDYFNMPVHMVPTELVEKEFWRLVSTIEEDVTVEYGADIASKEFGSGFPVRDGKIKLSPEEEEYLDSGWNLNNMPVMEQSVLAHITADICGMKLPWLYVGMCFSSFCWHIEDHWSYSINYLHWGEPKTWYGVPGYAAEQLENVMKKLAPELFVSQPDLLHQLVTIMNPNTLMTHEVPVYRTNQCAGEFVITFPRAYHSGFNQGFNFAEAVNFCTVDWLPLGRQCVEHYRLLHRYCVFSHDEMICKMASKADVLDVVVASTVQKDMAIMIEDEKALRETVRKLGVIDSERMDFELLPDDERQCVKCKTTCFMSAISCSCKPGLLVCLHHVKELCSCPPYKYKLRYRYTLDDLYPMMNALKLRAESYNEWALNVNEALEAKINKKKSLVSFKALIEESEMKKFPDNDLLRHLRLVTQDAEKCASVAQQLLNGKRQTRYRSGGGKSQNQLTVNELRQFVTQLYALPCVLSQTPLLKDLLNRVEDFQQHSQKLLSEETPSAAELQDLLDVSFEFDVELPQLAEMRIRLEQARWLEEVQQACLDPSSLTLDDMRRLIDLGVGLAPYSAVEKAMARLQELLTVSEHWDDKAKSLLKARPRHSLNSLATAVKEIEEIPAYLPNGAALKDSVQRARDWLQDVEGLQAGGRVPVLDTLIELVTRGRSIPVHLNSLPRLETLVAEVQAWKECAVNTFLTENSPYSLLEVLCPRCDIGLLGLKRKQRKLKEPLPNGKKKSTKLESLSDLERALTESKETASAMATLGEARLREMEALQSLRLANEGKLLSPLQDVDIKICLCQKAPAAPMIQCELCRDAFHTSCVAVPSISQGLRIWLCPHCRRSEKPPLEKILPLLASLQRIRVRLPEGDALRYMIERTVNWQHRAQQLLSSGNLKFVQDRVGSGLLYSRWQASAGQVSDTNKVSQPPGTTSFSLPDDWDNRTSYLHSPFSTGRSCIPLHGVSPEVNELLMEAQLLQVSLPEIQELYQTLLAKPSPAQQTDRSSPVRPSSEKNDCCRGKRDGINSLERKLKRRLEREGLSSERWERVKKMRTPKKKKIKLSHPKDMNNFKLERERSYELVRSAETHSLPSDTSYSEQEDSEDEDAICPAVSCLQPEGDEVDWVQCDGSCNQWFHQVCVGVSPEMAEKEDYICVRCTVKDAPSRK
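qHTS format, multiple compound concentrations. Buffer 50 mM HEPES pH 7.5/0.01% Tween-20; 200 nM KDM5BΔAP final; 10 min compound preincubation; substrate-mix levels 12.5 µM peptide, 25 µM α-KG, 0.25 mM NAD⁺; 30 min RT; ΔRFU.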
SNCA viab count: counter-screen for SNCA expression inhibitors: cell viability; HEK-293-SNCA-luc viability, GF-AFC fluorescence, 24 h; Potency, µM (top dose mostly 57.1 µM), inactives show at the highest dose activity change, negative = cytotoxicity, most hits filed as cytotoxic; 150,000 compounds, 0.12% hits;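 note: potency is the fitted concentration of half-maximal effect; 0% = DMSO-treated cells and -100% = medium-only wells without cells; nearly all actives have a fitted effect of over 30% in size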
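HEK-293-SNCA-luc cells (1500/well) plated 24 h, then exposed 24 h to a dilution series; GF-AFC added 30 min at 37C, fluorescence 405/540 nm; normalised to medium-only and DMSO wells, Hill fit.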
SNCA expr inhib: reduces expression of the alpha-synuclein gene. Potency, µM (series often up to 57.2 µM), without a hit: top-dose activity change, negative = inhibition, actives largely listed as inhibitors. 140,000 compounds, 0.17% hits. AID 1671194. HEK-293 SNCA-luciferase knock-in, luminescence, 24 h;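 note: potency is the fitted concentration of half-maximal effect; plate controls were DMSO cells for no effect and cell-free wells for full effect; nearly all actives have a fitted effect of over 45% in size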
An asterisk follows results filed as active; i = inactive; ? = inconclusive; / = no result shown; [ ] = remark or other dose. Unless noted, calls come from the whole dose curve; as a rule, active = well fitted curve in the direction sought with a large enough effect; inconclusive = small, poorly fitted or top-dose-only effect, or another doubt; inactive = no such curve, though single readings can be large; an effect the other way counts as inactive or inconclusive.

SMILES	IP6K1 inh	KDM5B inhibitor	SNCA viab count	SNCA expr inhib
CC(C)N1CC[C@@H]2[C@H]1C(=O)NC[C@H](CCC(=O)N1CCc3ccccc31)N2C	-1	i	-6%[87.6 µM]	1%[87.6 µM]
Cc1ccc(C)c(NC(=O)C2=Cc3sc4c(c3CS2)CCCC4)c1	/	i	/	/
Cc1[nH]c2ccc(C(=O)N3CCNC(=O)C3)cc2c1C	/	i	/	/
O=C(CCC1CCCN(Cc2ccc(-c3ccccc3)cc2)C1)N1CCOCC1 (centres undefined)	14	i	2%	-23%
Oc1ccc(Br)cc1C=Nc1ccccc1C(F)(F)F	/	i	/	/
COc1ncccc1-c1cnc2[nH]cc(CC(=O)Nc3ccn(C)n3)c2c1	-13	32µM*	-4%[87.6 µM]	14%[87.6 µM]
CCN(CC)C(=O)N1CC(Oc2cccc(-c3nc(C)no3)c2)C1	-4	i	1%	-3%
O=C(Nc1cc(F)ccc1Cl)c1cc2n(n1)CC(c1ccc(Br)cc1)OC2 (centres undefined)	-1	25µM*	1%	?
CC(=O)N1CCN(c2ncccc2-c2cc(-c3ccccc3)nc3c(C)noc23)CC1	-12	35µM*	9%[87.6 µM]	-4%[87.6 µM]
N#Cc1cccc(-c2cn3c(n2)N(C(=O)Cc2cccs2)CCC3)c1	11	25µM*	3%	-21%
Cc1cc(C)n2nc(C)c(C(=O)N3CCCC(c4cccc(C(=O)O)c4)C3)c2n1 (centres undefined)	-9	32µM*	-4%	-13%
Fc1ccccc1CNc1ccccc1	/	i	/	/
COc1cccc(/C=C/C(=O)c2ccc(O)cc2)c1	/	i	/	/
COCCNc1nc2c(S(=O)(=O)c3ccc(C)c(C)c3)nnn2c2ccccc12	10	79µM*	8%	6%
COc1ccc(-c2cnc3[nH]cc(CC(=O)NCc4cnccn4)c3c2)cc1	-17	i	2%[87.6 µM]	9%[87.6 µM]
CN1CCC([C@@H]2CN(S(=O)(=O)c3cccnc3)C[C@H]2C(N)=O)CC1	3	i	5%[12.5 µM]	5%
O=c1cc(-c2cnccn2)oc2c(Nc3ccccn3)nccc12	-10	40µM*	-6%[87.6 µM]	39%[87.6 µM]
CN1C(=O)c2ccc(NC(=O)C[C@H]3NC(=O)c4ccccc4NC3=O)cc2C1=O	-8	25µM*	-2%	13%
Cn1cc(-c2cc(=O)c3ccnc(-c4cccc5[nH]ccc45)c3o2)cn1	-17	i	-3%[87.6 µM]	59%[87.6 µM]
CSc1cccc(NC(=O)c2cc3c(N4CCSCC4)nc(C)cn3n2)c1	-2	25µM*	-5%	-6%
COc1ccc(OCC(=O)N2CCCC3(C2)Nc2cccnc2NC3=NC2CCCC2)cc1 (centres undefined)	17	25µM*	-13%	-12%
CC(C)c1cccc2c(-c3ccccc3)cc(-c3ccc(-c4ccc(C(=O)O)cc4)[nH]3)nc12	-17	/	-8%	/
Cc1cn2nc(C(=O)NCc3ccccc3Cl)cc2c(N2CCSCC2)n1	-12	?	-8%	-15%
O=C(NCC1Cn2cccc2CN1Cc1ccccc1)C1CC1 (centres undefined)	10	28µM*	5%	13%
CC(=O)N1CCN(c2cc(-c3noc([C@@H]4CCCN4Cc4ccc(N(C)C)cc4)n3)ccn2)CC1	10	28µM*	-5%	-11%
SMILES	IP6K1 inh	KDM5B inhibitor	SNCA viab count	SNCA expr inhib
O=C(c1cncc(Br)c1)N1CCCC(CN2CCOCC2)CC1 (centres undefined)	-9	i	5%	-15%
CCC1CCCCN1CCNC(=O)c1cc2c(s1)CN(C1CCCC1)C2 (centres undefined)	25	14µM*	4%	35%
C=CCNC(=O)C(NC(=O)c1cccc(OC)c1)C1CCN(C(=O)c2ccc(F)cc2)CC1 (centres undefined)	7	i	5%	-6%
Cc1cccc(C)c1OCCC(=O)NC(C)c1cccs1 (centres undefined)	/	i	/	/
O=C(Nc1ccc(F)cc1)C1CCCN(c2ccnc3ccnn23)C1 (centres undefined)	-7	/	-20%[87.6 µM]	-13%[87.6 µM]
CCc1noc(-c2cccn3c(CNC(=O)Cc4ccccc4Cl)nnc23)n1	14	20µM*	-16%	8%
Fc1cc(F)cc(Cc2nc3nccc(-c4ccccc4)n3n2)c1	-13	28µM*	5%	0%
CCc1noc(-c2cccn3c(CNC(=O)C(C)Oc4ccccc4)nnc23)n1 (centres undefined)	-3	?	2%	6%
Cc1ccc(-n2ncc3c(N4CCC(Cc5ccccc5)CC4)ncnc32)cc1	10	i	-6%	-8%
CCn1ccc(C(=O)N2CCCC3(C2)Nc2cccnc2NC3=NCc2ccccc2)n1 (centres undefined)	0	28µM*	6%	?
Cc1ccc([S+](=O)([O-])c2nnn3c2nc(NC2CC2)c2ccccc23)cc1	0	i	4%	3%
Cc1ccc(NC(=O)Nc2cccn3nc(C)nc23)cc1	13	i	3%	171%
COCCNC(=O)c1nc(-c2cccc(C(F)(F)F)c2)c2cnccn12	0	25µM*	-4%	-8%
Cc1cccc(-c2ncc(CN(C)Cc3cccc4ncccc34)cn2)c1	-6	i	13%	8%
O=C(Nc1ccc(C2(C(=O)N3CCN(c4ccccn4)CC3)CCC2)cc1)C1CC1	-3	18µM*	-7%	-18%
COc1ccc(NC(=O)c2cc3c(N4CCSCC4)nc(C)cn3n2)cc1	-7	14µM*	-7%	9%
COCCNc1ncccc1-c1noc([C@@H]2CCCN2C2CCN(C)CC2)n1	2	32µM*	-6%[87.6 µM]	13%[87.6 µM]
Cn1nc(C(=O)NC2CCc3nn(CC4CC4)c(=O)n3CC2)c2ccccc21 (centres undefined)	-5	28µM*	-7%	-13%
O=c1ncn(Cc2ccccc2)c2ccc(-c3cccnc3)nc12	1	i	-7%[87.6 µM]	1%[87.6 µM]
O=C(Nc1nn(-c2cccc(F)c2)c2cccc(N3CCOC3=O)c12)C1CCC1	6	28µM*	-4%	35%
CCCNC(=O)CSc1nc(C)nc2sc3c(c12)CCC3	/	i	/	/
CCOC(=O)c1c(S(=O)(=O)NCC(=O)N2CCCCC2)c(C)n(C)c1C	/	i	/	/
COCCN1C(=O)CC[C@]2(C(=O)Nc3ccccn3)CCCC[C@@H]12	-4	i	-4%	-13%
COc1nccnc1NC1CCN(C(=O)NCCc2ccccc2)CC1	-10	?	-1%	33%
COc1ccc(C(=O)N2CCC[C@H]2c2nc(-c3ccc(OC)c(OC)c3)no2)c(C)c1	4	28µM*	-16%	20%
COc1ccccc1-c1ccnc(-c2nnc(C)n2CCN2CCOCC2)c1	-7	40µM*	0%[87.6 µM]	-8%[87.6 µM]

Screens: PubChem, National Center for Advancing Translational Sciences (NCATS)
